# Source: PubChem BioAssay (NCATS)
# Results filed as inconclusive are left out. Active and inactive are the calls of the source. Calls follow the shape of the full dose curve.
# Target: Cytochrome P450 1A2 (Homo sapiens) (UniProt P05177)
# Test: p450-cyp1a2 (AID 410)
# Settings: recombinant CYP1A2, luciferin-ME demethylation, luminescence; series mostly up to 57 µM
# How it was run: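 20nM CYP1A2, 100uM Luciferin-ME (=Km), 100mM KPO4; cpd 10 min RT; +NADPH regen, 60 min RT; stop/detect 20 min; luminescence. Normalized to furafylline 57 uM = full inhibition.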
# Potency is read from the fitted curve at half-maximal effect.
# Cytochrome P450 1A2 (Homo sapiens), sequence (P05177 whole entry, looked up): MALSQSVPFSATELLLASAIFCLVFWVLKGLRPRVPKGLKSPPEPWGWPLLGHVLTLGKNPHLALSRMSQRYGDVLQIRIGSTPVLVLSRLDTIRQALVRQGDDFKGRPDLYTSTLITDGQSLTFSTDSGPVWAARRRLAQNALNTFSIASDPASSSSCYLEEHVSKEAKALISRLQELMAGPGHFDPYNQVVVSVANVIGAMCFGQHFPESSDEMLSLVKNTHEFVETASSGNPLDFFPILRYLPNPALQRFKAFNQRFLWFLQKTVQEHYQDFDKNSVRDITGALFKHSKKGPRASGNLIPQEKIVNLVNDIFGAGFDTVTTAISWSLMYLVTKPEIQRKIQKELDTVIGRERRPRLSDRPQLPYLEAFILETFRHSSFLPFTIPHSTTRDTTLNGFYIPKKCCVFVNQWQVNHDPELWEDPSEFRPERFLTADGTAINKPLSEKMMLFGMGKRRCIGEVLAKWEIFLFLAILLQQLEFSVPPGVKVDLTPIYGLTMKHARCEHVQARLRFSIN
row,SMILES,Potency
1,CN(C)Cc1ccccc1-c1ccc2ncnc(N(C)C)c2c1,12.6 µM (active)
2,COc1ccc2[nH]cc(CCNc3ncncc3-c3ccccc3C(F)(F)F)c2c1,10 µM (active)
3,CN(C)C(=O)c1ccc(-c2ccc3ncnc(Nc4ccc(F)cc4)c3c2)cc1,20 µM (active)
4,CN1CCN(c2nc(-c3ccoc3)nc3ccccc23)CC1,1.26 µM (active)
5,CN(C)c1nc(-c2cccc(NS(C)(=O)=O)c2)nc2ccccc12,0.501 µM (active)
6,CN1CCN(c2nc(-c3cccnc3)nc3ccccc23)CC1,3.16 µM (active)
7,O=c1cnc2cnc(N3CCOCC3)nc2n1Cc1cccs1,2.51 µM (active)
8,COc1ncc2nc(-c3cccs3)c(=O)n(CCC#N)c2n1,6.31 µM (active)
9,O=c1cc(-c2ccc(O)c(O)c2)oc2cc(O[C@@H]3O[C@@H](CO)[C@@H](O)[C@@H](O)[C@H]3O)cc(O)c12,39.8 µM (active)
10,COc1ccccc1CNc1ncnc2ccc(-c3ccc(C(=O)N(C)C)cc3)cc12,12.6 µM (active)
11,c1ccc2c(NCCN3CCOCC3)nc(-c3ccoc3)nc2c1,5.01 µM (active)
